# The panel holds about 79,000 compounds, 15% with a hit somewhere; the sample as a whole holds those more often. A number with no mark means an inactive call. Calls of active or inactive are those of the source. Cut-off read from the data, not from the text of the source: active = growth inhibition above about 70%; inactive = the rest.
# Tests used:
# [1] = NCI Yeast Anticancer Drug Screen. Data for the rad52 strain (AID 147);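 note: 0% = growth of vehicle-treated control cultures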; conditions: S. cerevisiae rad52 mutant growth inhibition, hits give high values
# Outline: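 Growth of repair-deficient yeast cells was compared between compound-treated and vehicle-treated cultures to give percent inhibition.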
# [2] = NCI Yeast Anticancer Drug Screen. Data for the wt1 strain (AID 149);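 note: 0% = growth of vehicle-treated wt1 cultures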; conditions: S. cerevisiae wt1 strain (SPY 50644) growth inhibition, hits give high values
# Outline: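 Measured: growth of wt1 yeast under compound versus vehicle treatment, reported as inhibition.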
# [3] = NCI Yeast Anticancer Drug Screen. Data for the rad50EPP+ strain (AID 151);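 note: 0% = growth of vehicle-treated control cultures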; conditions: S. cerevisiae rad50 mutant strain, hits give high values
# Outline: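 Measured: growth inhibition of rad50EPP+ yeast. Reference: vehicle-treated controls. Screen uses strains with defined genetic alterations in DNA damage repair or cell cycle control.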
# [4] = NCI Yeast Anticancer Drug Screen. Data for the mgt1 strain (AID 153); conditions: S. cerevisiae mgt1 mutant growth inhibition, hits give high values
# Outline: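 Compounds were applied to mgt1 mutant yeast, and growth was then compared against vehicle-treated control cultures to give percent inhibition.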
# [5] = NCI Yeast Anticancer Drug Screen. Data for the rad50 strain (AID 155);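 note: 0% = growth of vehicle-only cultures of the same strain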; conditions: S. cerevisiae rad50 strain growth inhibition, hits give high values
# Outline: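 Growth of the mutant yeast was measured after compound exposure and referenced to vehicle-treated cultures.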
# [6] = NCI Yeast Anticancer Drug Screen. Data for the mec2-1 strain (AID 157); conditions: S. cerevisiae mec2-1 strain, hits give high values
# Outline: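 Compounds were applied to mec2-1 yeast cells. Their growth was then compared with that of vehicle-treated cultures to give growth inhibition.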
# [7] = NCI Yeast Anticancer Drug Screen. Data for the rad14 strain (AID 159);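 note: 0% = growth of vehicle-treated control cultures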; conditions: S. cerevisiae rad14 strain growth inhibition, hits give high values
# Outline: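 Here, inhibition of yeast growth was measured after compound exposure, using a strain with a genetic defect in DNA damage repair and vehicle-treated cultures as the reference.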
# [8] = NCI Yeast Anticancer Drug Screen. Data for the sgs1 mgt1 strain (AID 161);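 note: 0% = growth of cultures given vehicle only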; conditions: S. cerevisiae sgs1 mgt1 strain, hits give high values
# Outline: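 Compounds are added to genetically altered yeast, and growth is compared with cultures given vehicle alone to give percent inhibition.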
# [9] = NCI Yeast Anticancer Drug Screen. Data for the CLN2oe strain (AID 163);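 note: 0% = growth of vehicle-only control cultures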; conditions: S. cerevisiae CLN2oe strain, hits give high values
# Outline: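 Cells of an engineered yeast line with disturbed cell-cycle regulation are treated with compound. Inhibition of growth is then calculated relative to the vehicle-treated reference.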
# [10] = NCI Yeast Anticancer Drug Screen. Data for the bub3 strain (AID 167); conditions: S. cerevisiae bub3 mutant strain, hits give high values
# Outline: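 Whole-cell yeast assay. The mutant strain was incubated with compounds, and growth inhibition was determined by comparison with vehicle-treated cells.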
# [11] = NCI Yeast Anticancer Drug Screen. Data for the wt2 strain (AID 169);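 note: 0% = growth of vehicle-treated yeast cultures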; conditions: S. cerevisiae wt2 strain growth inhibition, hits give high values
# Outline: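 Growth of compound-treated yeast is measured and expressed as inhibition relative to vehicle-only controls.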
# [12] = NCI Yeast Anticancer Drug Screen. Data for the mlh1 strain (AID 171);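 note: 0% = growth of vehicle-treated control cultures of the same strain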; conditions: S. cerevisiae mlh1 strain growth inhibition, hits give high values
# Outline: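 Test agents were incubated with yeast bearing a defined DNA damage repair or cell cycle control alteration; values are growth inhibition normalised to vehicle-treated cultures.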
# [13] = NCI Yeast Anticancer Drug Screen. Data for the sgs1 strain (AID 173);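 note: 0% = growth of vehicle-only control cultures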; conditions: S. cerevisiae sgs1 mutant, hits give high values
# Outline: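 Strain with an altered DNA repair or cell cycle pathway exposed to compound. Growth then measured. Value = inhibition versus vehicle control.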
# [14] = NCI Yeast Anticancer Drug Screen. Data for the mlh1 rad18 strain (AID 175); conditions: S. cerevisiae mlh1 rad18 strain growth inhibition, hits give high values
# Outline: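 A repair-deficient yeast strain is exposed to test compound, and growth is scored relative to vehicle-treated controls.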
# [15] = NCI Yeast Anticancer Drug Screen. Data for the rad18 strain (AID 177); conditions: S. cerevisiae rad18 mutant growth inhibition, hits give high values
# Outline: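 DNA-repair-defective yeast; compound treatment; growth inhibition scored against vehicle.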
# [16] = at 5.0 µM (retest, dose inferred, filed as 0.5)
# [17] = at 50.0 µM (retest, dose inferred, filed as 5.0)
compound,measurement,setting,value
CC(=O)SCCC[Si](C)(C)CCCSC(C)=O,growth inhibition,[1]; at 1.2 µM,-1%
same,growth inhibition,[1]; at 3.7 µM,2%
same,growth inhibition,[1]; at 11.0 µM,7%
same,growth inhibition,[1]; at 33.0 µM,28%
same,growth inhibition,[1]; at 100.0 µM,53%
same,growth inhibition,[2]; at 1.2 µM,-3%
same,growth inhibition,[2]; at 3.7 µM,-5%
same,growth inhibition,[2]; at 11.0 µM,-7%
same,growth inhibition,[2]; at 33.0 µM,4%
same,growth inhibition,[2]; at 100.0 µM,31%
same,growth inhibition,[3]; at 1.2 µM,-3%
same,growth inhibition,[3]; at 3.7 µM,2%
same,growth inhibition,[3]; at 11.0 µM,12%
same,growth inhibition,[3]; at 33.0 µM,11%
same,growth inhibition,[3]; at 100.0 µM,20%
same,growth inhibition,[4]; at 1.2 µM,-4%
same,growth inhibition,[4]; at 3.7 µM,-4%
same,growth inhibition,[4]; at 11.0 µM,-5%
same,growth inhibition,[4]; at 33.0 µM,7%
same,growth inhibition,[4]; at 100.0 µM,39%
same,growth inhibition,[5]; at 1.2 µM,1%
same,growth inhibition,[5]; at 3.7 µM,2%
same,growth inhibition,[5]; [16],-1%
same,growth inhibition,[5]; at 11.0 µM,5%
same,growth inhibition,[5]; at 33.0 µM,21%
same,growth inhibition,[5]; [17],51%
same,growth inhibition,[5]; at 50.0 µM,55.2%
same,growth inhibition,[5]; at 100.0 µM,44%
same,growth inhibition,[6]; at 1.2 µM,-3%
same,growth inhibition,[6]; at 3.7 µM,-3%
same,growth inhibition,[6]; [16],-2%
same,growth inhibition,[6]; at 11.0 µM,-5%
same,growth inhibition,[6]; at 33.0 µM,3%
same,growth inhibition,[6]; [17],46%
same,growth inhibition,[6]; at 50.0 µM,53.6%
same,growth inhibition,[6]; at 100.0 µM,35%
same,growth inhibition,[7]; at 1.2 µM,-3%
same,growth inhibition,[7]; at 3.7 µM,0%
same,growth inhibition,[7]; at 11.0 µM,0%
same,growth inhibition,[7]; at 33.0 µM,14%
same,growth inhibition,[7]; at 100.0 µM,39%
same,growth inhibition,[8]; [16],1%
same,growth inhibition,[8]; [17],63%
same,growth inhibition,[8]; at 50.0 µM,70.8% (active)
same,growth inhibition,[9]; at 1.2 µM,-4%
same,growth inhibition,[9]; at 3.7 µM,-6%
same,growth inhibition,[9]; at 11.0 µM,-7%
same,growth inhibition,[9]; at 33.0 µM,13%
same,growth inhibition,[9]; at 100.0 µM,48%
same,growth inhibition,[10]; at 1.2 µM,-1%
same,growth inhibition,[10]; at 3.7 µM,3%
same,growth inhibition,[10]; [16],10%
same,growth inhibition,[10]; at 11.0 µM,3%
same,growth inhibition,[10]; at 33.0 µM,23%
same,growth inhibition,[10]; [17],61%
same,growth inhibition,[10]; at 50.0 µM,65.7%
same,growth inhibition,[10]; at 100.0 µM,47%
same,growth inhibition,[11]; at 1.2 µM,-1%
same,growth inhibition,[11]; at 3.7 µM,-9%
same,growth inhibition,[11]; at 11.0 µM,-6%
same,growth inhibition,[11]; at 33.0 µM,5%
same,growth inhibition,[11]; at 100.0 µM,33%
same,growth inhibition,[12]; at 1.2 µM,-4%
same,growth inhibition,[12]; at 3.7 µM,-3%
same,growth inhibition,[12]; at 11.0 µM,-2%
same,growth inhibition,[12]; at 33.0 µM,21%
same,growth inhibition,[12]; at 100.0 µM,51%
same,growth inhibition,[13]; at 1.2 µM,-2%
same,growth inhibition,[13]; at 3.7 µM,22%
same,growth inhibition,[13]; at 11.0 µM,4%
same,growth inhibition,[13]; at 33.0 µM,29%
same,growth inhibition,[13]; at 100.0 µM,48%
same,growth inhibition,[14]; [16],-2%
same,growth inhibition,[14]; [17],58%
same,growth inhibition,[14]; at 50.0 µM,64.7%
same,growth inhibition,[15]; at 1.2 µM,-5%
same,growth inhibition,[15]; at 3.7 µM,1%
same,growth inhibition,[15]; at 11.0 µM,3%
same,growth inhibition,[15]; at 33.0 µM,19%
same,growth inhibition,[15]; at 100.0 µM,51%
